Experimental data: PubChem BioAssay AID1645887 (National Center for Advancing Translational Sciences (NCATS), 2021)
The campaign covered roughly 16,000 compounds. About 40 (0.2%) were called active. Not shown: some 1% with an inconclusive outcome. Only a selection was taken, and actives are over-represented in it overall. Values without a mark were called inactive. The call rests on the fitted dose curve; in most records, active means well fitted activation curve with a large enough effect; inconclusive means small, poorly fitted or top-dose-only effect, or another doubt; inactive means no such curve, though single readings can be large or run the other way.
On the % scale 0 is the no-effect control and ±100 the full control effect; potency means the concentration at half of the fitted maximal effect.
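Wherever activation is given: exchange makes BODIPY-GDP fluorescence drop when released from Rap1B; series mostly up to about 150 µM.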

What follows are molecules tested against Rap guanine nucleotide exchange factor 4 (Homo sapiens) (UniProt Q8WZA2) (assay: Validation qHTS for agonist of cAMP-regulated guanine nucleotide exchange factor 4 (EPAC2)). Settings: EPAC2 Rap1B BODIPY-GDP exchange, fluorescence; activation: hits give high values.
Sequence of Rap guanine nucleotide exchange factor 4 (Homo sapiens) (Q8WZA2 whole entry, looked up): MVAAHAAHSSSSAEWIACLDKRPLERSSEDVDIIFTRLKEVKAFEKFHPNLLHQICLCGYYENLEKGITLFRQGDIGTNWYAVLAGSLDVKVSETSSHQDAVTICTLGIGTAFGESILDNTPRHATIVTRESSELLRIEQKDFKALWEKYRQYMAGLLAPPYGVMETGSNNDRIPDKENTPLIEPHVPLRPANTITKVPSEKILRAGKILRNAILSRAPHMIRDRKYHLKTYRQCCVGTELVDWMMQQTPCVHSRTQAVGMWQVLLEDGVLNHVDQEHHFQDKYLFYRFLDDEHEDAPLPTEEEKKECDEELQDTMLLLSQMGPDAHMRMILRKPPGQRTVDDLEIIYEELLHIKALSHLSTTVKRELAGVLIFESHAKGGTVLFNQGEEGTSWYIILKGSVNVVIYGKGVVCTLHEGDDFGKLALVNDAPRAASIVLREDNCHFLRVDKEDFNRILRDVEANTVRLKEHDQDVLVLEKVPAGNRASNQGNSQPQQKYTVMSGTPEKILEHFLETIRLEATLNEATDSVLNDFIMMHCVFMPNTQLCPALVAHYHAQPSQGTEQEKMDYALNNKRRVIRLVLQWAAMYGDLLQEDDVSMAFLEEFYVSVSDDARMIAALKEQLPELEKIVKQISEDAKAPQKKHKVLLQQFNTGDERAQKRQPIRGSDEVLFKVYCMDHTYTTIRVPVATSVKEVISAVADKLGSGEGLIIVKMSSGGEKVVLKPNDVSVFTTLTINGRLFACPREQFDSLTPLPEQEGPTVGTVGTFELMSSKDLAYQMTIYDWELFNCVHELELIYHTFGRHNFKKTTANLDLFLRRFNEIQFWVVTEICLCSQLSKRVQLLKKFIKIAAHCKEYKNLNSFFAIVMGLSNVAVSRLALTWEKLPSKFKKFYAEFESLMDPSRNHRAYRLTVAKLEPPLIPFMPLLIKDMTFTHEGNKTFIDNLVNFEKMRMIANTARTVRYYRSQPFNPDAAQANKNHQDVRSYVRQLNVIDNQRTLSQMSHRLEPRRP
In short: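 Fluorescent exchange assay: 100 nM EPAC2 with 250 nM RAP1B-BODIPY-GDP and 50 uM GDP; compound added, 5 min at room temperature, then read (ex 480/em 540 nm) every 5 min for 30 min. Normalized to 6.5 mM cAMP agonist control.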
With `C[N+]1(Cc2ccccc2)CCC(C(=O)OCC2CCCC2)CC1` (stereo unspecified) the activation was -12.2%. In the case of `COc1cccc2c1C(=O)c1c(O)c3c(c(O)c1C2=O)C[C@@](O)(C(=O)CO)C[C@@H]3O[C@H]1C[C@H](N)[C@H](O)[C@H](C)O1`, the activation is reported as -17.2%. For `COCCn1c(=O)c(CCc2ccccc2)nc2cnc(N3CCN(C)CC3)nc21`, the activation was -2.75%. Work on `CN(C)c1ncnc2ccc(-c3cccc(C#N)c3)cc12` yielded an activation of -0.384%. With `N#Cc1ccccc1-c1ccc2ncnc(NCc3ccccc3)c2c1` the activation was -0.93%. `Cc1cc(C)n2nc(C(=O)NCC3Cc4cccc(-c5ccc(S(C)(=O)=O)cc5)c4O3)cc2n1` (stereo unspecified) gave an activation of 2.37%. `CC(C)c1c(O)ccc2c1CCC1[C@@](C)(C=O)CCC[C@@]21C` (stereo partly specified) showed an activation of 22.5%. `Nc1ncnc2c1ncn2[C@@H]1O[C@H](COP(=O)(O)OP(=O)(O)OP(=O)(O)O)[C@@H](O)[C@H]1O` was tested, and the activation was 1.95%. With `CNc1ccnc(-c2cccc(NS(C)(=O)=O)c2)n1` the activation was 1.54%. `CN(Cc1ccco1)c1ncnc2ccc(-c3ccccc3C(F)(F)F)cc12` showed an activation of -4.16%. With `CC[C@H]1OC(=O)[C@H](C)[C@@H](O[C@H]2C[C@@](C)(OC)[C@@H](O)[C@H](C)O2)[C@H](C)[C@@H](O[C@@H]2O[C@H](C)C[C@H](N(C)C)[C@H]2O)[C@](C)(O)C[C@H](C)C(=NOCOCCOC)[C@H](C)[C@@H](O)[C@]1(C)O` the activation was -4.72%. `CC(C)C(C)/C=C/C(C)C1CCC2C3=CCC4CC(=O)CC[C@@]4(C)C3CC[C@]21C` (stereo partly specified) was tested, and the activation was 0.449%. In the case of `CN(C)c1ccc(/C=C/c2c3c(nc4ccccc24)CCCC3)cc1`, the Potency is reported as 44.7 µM (active). `Nc1ccc2nc[nH]c2c1` gave an activation of -7.36%. `Cc1cc(N(C)C)cc(C)c1/C=C/c1cc[n+](C)c2ccccc12` showed an activation of -16.7%. Work on `COc1cc(N)c(N)cc1OC` yielded an activation of -7.59%. In the case of `COCC(=O)N1CCC[C@@]2(CCN(c3ccccn3)C2)C1`, the activation is reported as -5.3%. `COC(=O)C(O)C1C(C)(C)C(OC(C)=O)C2CC3=C4CC(=O)OC(c5ccoc5)[C@]4(C)CCC3[C@@]1(C)C2=O` (stereo partly specified) showed an activation of -10.7%. For `O=c1[nH]c(=O)n(C2CC(O)C(CO)O2)cc1F` (stereo unspecified), the activation was -6.18%. Work on `COc1ccccc1CCNc1ncnc2sc(C(=O)N3CCCC3)c(C)c12` yielded an activation of -2.93%. For `COc1cccc(Cn2c(=O)c(-c3ccc(F)cc3)nc3cnc(N4CCNCC4)nc32)c1`, the activation was 12.8%. `COc1cccc(CNC(=O)c2c(OC)cc(=O)n3c2CCN(C(=O)c2csc(C)n2)CC3)c1` was tested, and the activation was 1.41%. `COc1cccc2c1C(=O)c1c(O)c3c(c(O)c1C2=O)C[C@@](O)(C(=O)CO)C[C@@H]3O[C@H]1C[C@H](N)[C@H](O[C@@H]2CCCCO2)[C@H](C)O1` gave an activation of 1.58%. Molecule `CN(C)Cc1ccccc1-c1cncnc1Nc1ccncc1` has an activation of 2.36%. Molecule `CCCCC(=O)OCC(=O)[C@]1(O)Cc2c(O)c3c(c(O)c2[C@@H](O[C@H]2C[C@H](NC(=O)C(F)(F)F)[C@H](O)[C@H](C)O2)C1)C(=O)c1c(OC)cccc1C3=O` has an activation of -1%. With `CCCN1CCC(=O)N([C@H](CSc2ccccc2)c2ccccc2)CC1` the activation was -10.4%.
